# Measured values published in PubChem BioAssay AID2314 (National Center for Advancing Translational Sciences (NCATS), 2010).
# About 37,000 (12%) of roughly 300,000 compounds were called active. The list comes from a sample in which actives are over-represented; it also holds similar structures and randomly drawn compounds. Values without a mark were called inactive. Rule as the data show it: active = max response mostly above about 13% (no sharp cut-off); inactive = mostly below about 14%.
# Assay: Cycloheximide Counterscreen for Small Molecule Inhibitors of Shiga Toxin; also: read at 38.3 µM for the half of the compounds with a filed dose; 0% is about no effect
# Settings: cell reporter, cycloheximide protein synthesis inhibition counterscreen; stronger effect = higher value
row,Compound,max response
1,Cc1[nH]c2ccccc2c1C(=O)CN1CC(C)CC(C)C1 (stereo unspecified),-1.83%
2,COc1ccc(/C=N/N(C)C2=NS(=O)(=O)c3ccccc32)cc1OC,-4.65%
3,Cc1cnc(NC(=O)c2ccccn2)s1,26.4% (active)
4,O=C(Nn1cnnc1)c1cc(Cl)ccc1Cl,1.72%
5,CC1CCN(CC(=O)c2c[nH]c3ccccc23)CC1,22.4%
6,COc1c(O)c2c(=O)cc(OC)c3c4c(OC)cc(=O)c5c(O)c(OC)c6c(c(c1C[C@@](C)(O)[C@H]6C(C)=O)c23)c54,2.19%
7,CN(CCc1ccccn1)C1CCCN(S(=O)(=O)c2ccccc2Cl)C1 (stereo unspecified),-3.81%
8,Cc1ccn(-c2cccc(-n3ccc(C)n3)n2)n1,91.1% (active)
9,O=C(c1cccs1)N(C(=O)c1cccs1)c1ccccn1,21.4% (active)
10,Cc1csc(NC(=O)CN2CCCCCC2)n1,2.46%
11,Cc1ccc(C)c(S(=O)(=O)N2CCN(CC(=O)Nc3ccc([N+](=O)[O-])cc3)CC2)c1,-0.724%
12,COc1ccc([N+](=O)[O-])cc1-c1nc2ccccc2nc1-c1ccccc1,-2.38%
13,CCOC(=O)c1ccc(NC(=O)Cn2cnc3cc(C)c(C)cc32)cc1,6.04%
14,CCc1ccc(CNC(=O)C2CC(=O)N(CCc3ccc(C)cc3)C2)cc1 (stereo unspecified),0.654%
15,CC(=O)N1c2ccc(S(=O)(=O)N3CCC(C(=O)NCc4ccc(F)cc4)CC3)cc2CC1C (stereo unspecified),-3.6%
16,O=C(CNCCC1=CCCCC1)Nc1ccccc1N1CCCCCC1,-4.26%
17,Cc1csc(SCC(=O)Nc2sccc2C#N)n1,2.13%
18,Cc1nc(N2CCN(c3ccccn3)CC2)c2c(C)c(C(=O)Nc3ccc(F)c(Cl)c3)sc2n1,-3.16%
19,O=c1[nH]c2ccccc2n2c(-c3ccccc3)nnc12,-2.01%
20,S=C(NCc1cccnc1)Nc1ccc(Cl)cc1Cl,9.37%
21,CN(c1ccccc1)S(=O)(=O)c1cccc(NC(=O)Cc2c(F)cccc2Cl)c1,10.4%
22,CC(C)CCOc1ccc(C(=O)C[N+]2(C)CCOCC2)cc1,-6.71%
23,S=c1[nH]nc(NCCc2ccccc2)s1,-2.47%
24,CCOC(=O)Nc1ccc(S(=O)(=O)N(C)C(C)C)cc1,2.33%

row,Compound,max response
1,CC(NC(=O)COC(=O)C1CCN(S(=O)(=O)c2ccccc2C(F)(F)F)CC1)c1ccccc1 (stereo unspecified),-0.765%
2,O=C(Nn1cnc2ccccc2c1=O)c1ccc(F)cc1Cl,22.9% (active)
3,CCOc1ccc(NC(=O)C/C(C)=N/NC(=O)Cc2cccs2)cc1,11.9%
4,COc1ccc(C(=O)/C=C/Nc2ccccn2)cc1,2.25%
5,Cc1nc2ccccc2c(-c2ccccc2)c1C(=O)c1ccccc1,-4.4%
6,CC(C)CN(C(=O)c1cccc(S(=O)(=O)N2CCCCC2)c1)C1CCS(=O)(=O)C1 (stereo unspecified),-3.21%
7,CCCCNC(=O)c1ccccc1NC(=O)C1=C(C)OCCS1,1.86%
8,Cc1ccc2[nH]c(C(=O)O)c(NC(=O)c3ccccc3[N+](=O)[O-])c2c1,-2.43%
9,CCCOC(=O)C1=C(C)NC2=C(C(=O)C(C(=O)OC)C(C)C2)C1c1ccc(N(C)C)cc1 (stereo unspecified),12.3%
10,Clc1cc(NC2CCCCC2)ncn1,3.36%
11,CCNc1nc(-c2cc3ccccc3o2)cs1,58% (active)
12,N#Cc1cccc(CN2CCC(=O)N(CCO)CC2)c1,-1.61%
13,CC(C)c1ccccc1OCC(O)CN(CC(O)COc1cccc2ccccc12)C(C)C (stereo unspecified),-5.17%
14,CS(=O)(=O)N(CC(=O)N1CCN(Cc2ccccc2)CC1)c1ccc2c(c1)OCCO2,-2.95%
15,NS(=O)(=O)c1ccc(NC(=S)NNC(=O)c2cccs2)cc1,29.3% (active)
16,CCc1ccccc1OCC(=O)Nc1ccc2c(c1)OCCO2,35.2% (active)
17,COc1ccc(S(=O)(=O)N(C)CC(=O)NCCCN2CCOCC2)cc1Cl,-1.58%
18,C/C(=N\NC(=O)c1ccoc1C)c1ccccc1O,18.7% (active)
19,Cc1cc2c(cc1C)NC(c1ccccn1)C1=C(CC(C)(C)CC1=O)N2 (stereo unspecified),28% (active)
20,COc1ccc(CN(Cc2ccco2)S(=O)(=O)c2ccc(S(=O)(=O)N3CCCC3)cc2)cc1,-2.84%
21,CCC(C)N1C(=O)S/C(=C/c2ccc(Sc3nc4ccccc4[nH]3)o2)C1=O (stereo unspecified),8.57%
22,O=C(NCCc1c[nH]c2ccccc12)c1cccc(Br)c1,27.9% (active)
23,Cc1cc2c(C)nc(N/N=C/c3ccccc3)nc2o1,38% (active)
24,COc1cccc(NC(=O)NCCN2CCCCC2)c1,0.722%

row,Compound,max response
1,O=C(CSc1ccc(-c2ccco2)nn1)Nc1cccc(F)c1,26% (active)
2,COc1cc(C(=O)NCc2nnc(SCC(=O)c3ccc(Cl)cc3)o2)cc(OC)c1OC,2.18%
3,OC(COc1ccc2ccccc2c1)CN1CCOCC1 (stereo unspecified),24% (active)
4,COc1ccc(OC)c(-c2c(=O)n(OCc3ccccc3Br)c3ccccc3[n+]2[O-])c1,-4.9%
5,COC(=O)c1c(NC(=O)c2ccccc2F)sc2c1C(C(=O)OC)CC2 (stereo unspecified),7.34%
6,Oc1ccccc1CN1CCN(C(c2ccccc2)c2ccccc2)CC1,2.23%
7,CCOc1cc(/C=C2\SC(N3CCCC(C)C3)=NC2=O)ccc1O (stereo unspecified),36.5% (active)
8,C#CCOc1ccc(/C=C2/C(=O)NN(c3ccccc3)C2=O)cc1OC,-3.05%
9,Cc1ccc(-n2ncc3c2CCCC3NC(=O)c2cnccn2)cc1C (stereo unspecified),9.44%
10,Cc1ccc(OC(=O)c2cncc(Br)c2)c(C)c1,-1.19%
11,COCCn1c(SCC(=O)c2[nH]c(C)c(C(C)=O)c2C)nc2ccccc2c1=O,-3.66%
12,CC1CCCC(NC(=O)CN2CCN(Cc3ccc(Cl)cc3)C2=O)C1C (stereo unspecified),-4.51%
13,CC(=O)Nc1ccc(S(=O)(=O)N2CCC(NC(=O)c3ccccc3)CC2)cc1,-2%
14,CC(=O)Oc1ccc2c(C)c(CC(C)O)c(=O)oc2c1 (stereo unspecified),-8.36%
15,COc1ccc(CNC(=O)c2ccc(Br)s2)cc1OC,10.2%
16,COc1cccc(NC(=O)CN(C)C(C)C(=O)Nc2ccc(C#N)cc2)c1 (stereo unspecified),11.8%
17,CN(C)/C=C(/C(=O)c1ccccc1Cl)S(C)(=O)=O,-0.829%
18,Cc1ccc(NC(=O)CN2CCc3ccccc3C2)cc1,16.3% (active)
19,Cc1ccc(C2Nc3cccc4cccc(c34)N2)cc1,2.47%
20,CCN(CC)C(=O)CCC(=O)Nc1ccc(C(=O)OC)cc1,0.562%
21,O=C(Cc1ccccc1)n1nc(-c2ccccc2)nc1NCc1ccco1,15.3% (active)
22,COc1ccc(Cc2nc3ccc(C(=O)N4CCC(N(C)C)C4)cc3o2)cc1 (stereo unspecified),7.38%
23,Oc1cccc2ccc(/C=C/c3ccc(Br)s3)nc12,56.7% (active)
24,Oc1ccc(Br)cc1C=Nc1ccc2[nH]ncc2c1,-2.62%

row,Compound,max response
1,COc1ccc(-c2nnc(SCC(=O)c3cccs3)o2)c(OC)c1,51.4% (active)
2,COCc1cc(=O)n2[nH]c(C)c(-c3ccccc3)c2n1,1.24%
3,O=C(Cc1ccc(F)cc1)N/N=C/c1ccc2c(c1)OCO2,14.7%
4,COc1ccc(C2=NOC(COC(=O)c3ccc4ccccc4n3)C2)cc1 (stereo unspecified),12.5%
5,COc1ccc(N2C(=O)CN=C2Nc2cccc(C)c2C)cc1OC,1.91%
6,CCOC(=O)/C(=C\c1ccc([N+](=O)[O-])cc1)C(=O)c1cc(C(C)=O)c(Nc2ccccc2)s1,-4.46%
7,O=C(Cn1cnc2ccccc2c1=O)Nc1cccc(S(=O)(=O)N2CCCCC2)c1,7.05%
8,O=C(N/N=C/c1c(Cl)[nH]c2ccccc12)c1sc2ccccc2c1Cl,12.8% (active)
9,CN(C)S(=O)(=O)c1ccc(NC(=O)COC(=O)c2n[nH]c3ccccc23)cc1,-0.614%
10,COc1cc(OC)cc(-c2nnc(SCC(=O)Nc3ccc(C(=O)O)cc3)s2)c1,-1.06%
11,CCN(CC)CCCNC(=O)c1c(O)c2cc(F)cc3c2n(c1=O)C(C)CC3 (stereo unspecified),-7.23%
12,CCOC(=O)Cn1c(O)c(N=NC(=O)CNC(=O)Cc2ccccc2)c2ccccc21,5.93%
13,CCC(CC)COC(=O)C1=C(C)NC(=O)NC1c1ccc([N+](=O)[O-])cc1 (stereo unspecified),-4.34%
14,O=C1CCC(=O)N(c2ccccc2)N1,4.98%
15,Cc1ccc(OCc2nnc(NC(=O)OCC(C)C)s2)cc1,-6.37%
16,O=C(CN(Cc1ccccc1)C(=O)CCC(=O)Nc1ccccn1)NCCc1ccccc1,-3.42%
17,CN(C)CCCCCN(C)Cc1cc2ccccc2o1,-0.524%
18,COc1ccc(NC(=O)c2sc3nc(C)nc(N4CCN(c5ccccn5)CC4)c3c2C)c(OC)c1,-5.96%
19,Cc1ccc(NS(=O)(=O)c2ccc3c(c2)n(C)c(=O)c(=O)n3C)c(C)c1,1.12%
20,COc1ccc(S(=O)(=O)/N=C2\C=C(NS(=O)(=O)c3ccccc3)C(=O)c3ccccc32)cc1,13.7%
21,Cc1cc2oc(=O)cc(-c3ccccc3)c2c(C)c1/C=C/c1ccc(F)cc1,11.8%
22,COCC(=O)N1CCCC(C(=O)c2ccc(C(F)(F)F)cc2)C1 (stereo unspecified),2.21%
23,O=C(COC(=O)c1cc2c(s1)CCCC2)NCc1ccccc1Cl,-0.034%
24,Cc1ccc(NC(=O)N2CCC(O)(c3cccnc3)CC2)cc1,-0.6%
